Reference: PubChem BioAssay (EPA / NIEHS)
Records with an inconclusive call do not appear. Activity calls are given as the source filed them. Rule for the calls, unless noted: active = hit-call score of the fitted dose curve at least 0.9, where 1 is the maximum; inconclusive = response in the unintended direction; inactive = score below 0.9.

Tests used:
[1] = Tanguay_ZF_120hpf_JAW_legacy: (Legacy) Oregon State University Tanguay Lab 120 Hour Post-fertilization zebrafish Assay for Jaw Malformation (AID 2283638);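 for AC50: active means more embryos with jaw malformation than DMSO controls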
How it was run: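 Static waterborne exposure of dechorionated wild-type (Tropical 5D) zebrafish from 6 to 120 hpf at 28C, 0.64% DMSO vehicle; 5uM trimethyltin chloride served as positive control. Jaw morphology recorded as binary at 120 hpf.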

[2] = Tanguay_ZF_120hpf_OTIC_legacy: (Legacy) Oregon State University Tanguay Lab 120 Hour Post-fertilization zebrafish Assay for Otic Vesicle Malformation (AID 2283639)
How it was run: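 Binary scoring of otic vesicle defects at 120 hpf in zebrafish (Tropical 5D) held under static exposure at 28C, sealed and shaded, with final DMSO 0.64%. Embryos dying by 24 or 120 hpf excluded; fitted positively against DMSO.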

[3] = Tanguay_ZF_120hpf_PE_legacy: (Legacy) Oregon State University Tanguay Lab 120 Hour Post-fertilization zebrafish Assay for Pericardial Edema (AID 2283640);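 for AC50: potency for increased incidence of pericardial edema versus DMSO baseline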
How it was run: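 Read-out is the presence or absence of pericardial edema at 120 hpf under brightfield, with gain of signal fitted against DMSO controls. Larvae (5D wild-type) were statically exposed at 28C with 0.64% final DMSO.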

[4] = Tanguay_ZF_120hpf_BRAI_legacy: (Legacy) Oregon State University Tanguay Lab 120 Hour Post-fertilization zebrafish Assay for Brain Malformation (AID 2283641)
How it was run: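 Brain malformation in Tropical 5D zebrafish was recorded as a binary endpoint after static compound exposure from early development to 120 hpf at 28C. Activity was analysed against DMSO as negative control.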

[5] = Tanguay_ZF_120hpf_SOMI_legacy: (Legacy) Oregon State University Tanguay Lab 120 Hour Post-fertilization zebrafish Assay for Somite Malformation (AID 2283647)
How it was run: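 5D WT zebrafish; chorion removed 4 hpf; 1 embryo/well from 6 hpf; static exposure to 120 hpf, 28C, 0.64% DMSO final. Endpoint: somite malformation, binary, brightfield. Mortality excluded.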

[6] = Tanguay_ZF_120hpf_CFIN_legacy: (Legacy) Oregon State University Tanguay Lab 120 Hour Post-fertilization zebrafish Assay for Caudal Fin Malformation (AID 2283649)
How it was run: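 Embryos were collected from Tropical 5D wild-type adults and dechorionated at 4 hpf. At 6 hpf each was exposed, one per well, at 0.64% DMSO and 28C. At 120 hpf fin morphology was scored; dead embryos were excluded.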

[7] = Tanguay_ZF_120hpf_PFIN_legacy: (Legacy) Oregon State University Tanguay Lab 120 Hour Post-fertilization zebrafish Assay for Pectoral Fin Malformation (AID 2283648);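 note: each larva judged yes or no for fin defect by brightfield with dead larvae skipped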
How it was run: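 Scoring of pectoral fin malformation was binary, made at 120 hpf on larvae exposed statically from 6 hpf after enzymatic chorion removal. Activity was fitted upward relative to DMSO controls at 0.64% (vol/vol).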

[8] = Tanguay_ZF_120hpf_PIG_legacy: (Legacy) Oregon State University Tanguay Lab 120 Hour Post-fertilization zebrafish Assay for Pigmentation Malformation (AID 2283650)
How it was run: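 Endpoint is incidence of abnormal pigmentation at 120 hpf in dechorionated 5D zebrafish exposed singly from 6 hpf at 28C, DMSO vehicle at 0.64%. Embryos dying by 24 or 120 hpf are excluded from scoring.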

[9] = Tanguay_ZF_120hpf_CIRC_legacy: (Legacy) Oregon State University Tanguay Lab 120 Hour Post-fertilization zebrafish Assay for Circulatory Malformation (AID 2283651)
How it was run: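 Binary circulatory malformation call at 120 hpf by brightfield imaging of zebrafish larvae; chorion removed at 4 hpf, static exposure from 6 hpf in sealed dark plates at 28C, final DMSO 0.64%; non-mortality endpoints skipped if embryo died.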

[10] = read-out: kallikrein-3 (KLK3), KLK3 (gene 354); test: LTEA_HepaRG_KLK3: Life Technologies and Expression Analysis (LTEA) Assay for kallikrein-3 (KLK3) using HepaRG (AID 2283652; active = hit-call score of the fitted dose curve at least 0.9, where 1 is the maximum; inactive = score below 0.9); conditions: mRNA level, 48 h; actives raise or lower the signal
How it was run: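 KLK3 transcript levels were measured by TaqMan qRT-PCR with normalisation to three housekeeping genes. HepaRG cultures received chemicals for 48 h at up to 100 uM (half-log, 8 points, 0.5% DMSO vehicle), fitted in both directions against DMSO.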

Measured: AC50

OCCCBr
inactive: [1] | [2] | [3] | [4] | [5] | [6]

CC(C)(O)c1cnn2c(-c3ccc(F)c(-c4c(F)cccc4C#N)c3)cnc2n1
not listed: [10]
inactive: all other assays above

CC(O)CCO (stereo not drawn)
not listed: [10]
inactive: all other assays above

Clc1ccccc1Cl
not listed: [7] | [10]
inactive: all other assays above

Nc1ccc(N=Nc2ccccc2)cc1
active: [3] 25.6 µM
not listed: [6] | [8] | [10]
inactive: all other assays above

CCCCC(CC)COC(=O)c1ccc(C(=O)OCC(CC)CCCC)c(C(=O)OCC(CC)CCCC)c1 (stereo not drawn)
not listed: [10]
inactive: all other assays above

Cc1cccc(N)c1N
active: [3] 54 µM
not listed: [6] | [10]
inactive: all other assays above

CN(C)C(=O)Nc1ccc(Cl)cc1
not listed: [6]
inactive: all other assays above

CN(C)c1ccccc1
not listed: [6] | [10]
inactive: all other assays above

COP(=S)(OC)SCN1C(=O)c2ccccc2C1=O
not listed: [10]
inactive: all other assays above

c1ccc(C2CO2)cc1 (stereo not drawn)
not listed: [10]
inactive: all other assays above

COc1cc(C=O)cc2c1[C@H](COC(N)=O)[C@]1(OC(C)=O)ON2C[C@H]2[C@@H]1N2C(C)=O
not listed: [7] | [10]
inactive: all other assays above

[As]#[In]
not listed: [10]
inactive: all other assays above

CO[C@@H]1[C@H](OC(=O)NC(=O)CCl)CC[C@]2(CO2)[C@H]1[C@@]1(C)O[C@@H]1CC=C(C)C
active: [1] 0.0405 µM | [3] 0.0102 µM
inactive: [2] | [4] | [5] | [7] | [9]

O=C(Oc1ccc(Br)cc1)N1CCN2CCC1CC2
active: [3] 9.47 µM
not listed: [7] | [10]
inactive: all other assays above

C1=Cc2cccc3cccc1c23
inactive: all assays above

N#CC(Br)(Br)C(N)=O
not listed: [6] | [8] | [10]
inactive: all other assays above

CCC(C)c1ccc(O)cc1 (stereo not drawn)
not listed: [6] | [8] | [10]
inactive: all other assays above

Cn1cc(-c2ccccc2)c(=O)c(-c2cccc(C(F)(F)F)c2)c1
not listed: [6] | [10]
inactive: all other assays above

Oc1ccc2ccc3cccc4ccc1c2c34
active: [1] 46.8 µM | [2] 11.2 µM | [3] 50.4 µM | [4] 46.1 µM | [5] 18.4 µM | [7] 12.2 µM | [8] 44 µM
inactive: [9]

Cc1ccc(N)cc1
not listed: [6] | [10]
inactive: all other assays above

CCCCOC(=O)c1ccccc1C(=O)OCc1ccccc1
not listed: [8] | [10]
inactive: all other assays above

CCN(CC)N=O
not listed: [7] | [9] | [10]
inactive: all other assays above

c1ccc(N=Nc2ccccc2)cc1
inactive: [1] | [2] | [3] | [4]

CCC[CH2][Sn]([Cl])([CH2]CCC)[CH2]CCC
not listed: [6] | [10]
inactive: all other assays above

CCOc1cccc(C2(N3CCN(c4ccccc4)CC3)CCC(C)CC2)c1 (stereo not drawn)
not listed: [6] | [10]
inactive: all other assays above

[Cl-].[Cl-].[Hg+2]
active: [1] 3.12 µM | [2] 3.86 µM | [3] 3.82 µM | [4] 1.22 µM | [5] 3.87 µM | [7] 3.5 µM | [8] 1.05 µM | [9] 3.58 µM

C[C@]12C=CC3=C4CCC(=O)C=C4CC[C@H]3[C@@H]1CC[C@@H]2O
inactive: [2] | [5] | [8] | [9]
active: [1] 30.5 µM | [3] 29.9 µM | [4] 27.1 µM

CNC(=O)Oc1cccc2c1OC(C)(C)C2
active: [1] 36 µM
not listed: [6] | [7] | [10]
inactive: all other assays above

Nc1ccc(Oc2ccc(N)cc2)cc1
not listed: [6] | [7] | [10]
inactive: all other assays above

Cc1cc(N=Nc2ccccc2C)ccc1N
inactive: [1] | [2] | [4] | [8] | [9]
active: [3] 55.7 µM

CCCSC(=O)N(CCC)CCC
not listed: [6] | [7] | [10]
inactive: all other assays above

O=C(Nc1ccccc1)c1ccccc1I
active: [1] 50.4 µM | [2] 48 µM | [3] 43.5 µM | [9] 76.6 µM
inactive: [4] | [5] | [8]

CCNS(=O)(=O)C(F)(F)C(F)(F)C(F)(F)C(F)(F)C(F)(F)C(F)(F)C(F)(F)C(F)(F)F
inactive: [9]
active: [1] 41.5 µM | [2] 46.9 µM | [3] 53.8 µM | [4] 45.5 µM | [5] 9.56 µM | [8] 46.8 µM

OCCCl
not listed: [6] | [7] | [10]
inactive: all other assays above

Nc1ccc(Cl)cc1N
not listed: [6] | [7] | [10]
inactive: all other assays above

CCCCCCCCCCCCCN1CC(C)OC(C)C1 (stereo not drawn)
not listed: [7] | [10]
inactive: all other assays above

ClC1=C(Cl)[C@]2(Cl)[C@H]3[C@H]([C@@H]4C=C[C@H]3C4)[C@@]1(Cl)C2(Cl)Cl
not listed: [6] | [7] | [10]
inactive: all other assays above

CCCCCCCCn1sccc1=O
not listed: [5] | [10]
inactive: all other assays above

COC(=O)c1ccccc1N
not listed: [7] | [8] | [10]
inactive: all other assays above

[O-][Cl+]O
not listed: [6] | [7] | [10]
inactive: all other assays above

CC(C)(C)OOC(=O)c1ccccc1
not listed: [6] | [7] | [10]
inactive: all other assays above

CC(C)N(Cc1ccccc1)C(=O)C(C)(C)C
inactive: [1] | [2] | [3] | [4] | [5] | [9]

COC(=O)Nc1nc2ccccc2[nH]1
not listed: [6] | [7] | [10]
inactive: all other assays above

Nc1ccc([N+](=O)[O-])cc1
not listed: [6] | [7] | [10]
inactive: all other assays above

ClC1=C(Cl)C2(Cl)C3C(Cl)C=CC3C1(Cl)C2(Cl)Cl (stereo not drawn)
not listed: [5] | [6]
inactive: all other assays above

Cc1ccc([N+](=O)[O-])cc1
not listed: [7]
inactive: all other assays above

CC(C)COC(=O)c1ccccc1C(=O)OCC(C)C
active: [1] 29.7 µM | [5] 50.6 µM
not listed: [7]
inactive: all other assays above

CCCCCOC(=O)c1ccccc1C(=O)OCCCCC
not listed: [6] | [7] | [10]
inactive: all other assays above

C[N+](C)(C)CC1CO1 (stereo not drawn)
inactive: [1] | [2] | [3] | [4] | [5] | [8]

CCOC(=O)[C@]1(c2ccccc2)Oc2ccccc2[C@@H]1N
not listed: [6] | [7] | [10]
inactive: all other assays above

CN(C)c1ccc(C(=O)c2ccc(N(C)C)cc2)cc1
inactive: [6]
active: [1] 23.4 µM | [2] 12.9 µM | [3] 22.7 µM | [4] 48.7 µM | [5] 28.4 µM | [9] 9.77 µM

Cc1ccc(N=C=O)cc1N=C=O
not listed: [7] | [8] | [10]
inactive: all other assays above

N#CC(Br)Br
inactive: [1] | [2] | [3] | [4] | [5] | [9]

CC(C)(OOC(C)(C)c1ccccc1)c1ccccc1
not listed: [6] | [7] | [10]
inactive: all other assays above
